Experimental data published in PubChem BioAssay AID1159580 (chemical genetic matrix, 2015).
Several values for one entry are separate records, joined by “and”; a condition that tells them apart may be missing. Equal entries are not always repeated. Hit rate of the full screen: of about 5,500 compounds, about 2,000 (36%) were called active. Inconclusive results (about 18%) are left out. Cut-off read from the data, not from the text of the source: active = normalized growth mostly below about 0.91 (no sharp cut-off); inconclusive = no clear call, values can overlap the other calls; inactive = mostly above about 0.92. The list shows a part of the results.

Test: chemical genetic growth profiling, strain panel (AID 1159580);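 note: tested at 20 µM; growth read once vehicle control cultures reached saturation at 30 °C; 1 = growth at the plate median or of vehicle wells; lower values mean less growth of the strain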
Conditions: growth OD

Measured: normalized growth

Cc1ccccc1C(OCCN(C)C)c1ccccc1 (stereo not given)
inactive: S. cerevisiae deletion strains, locus YJR075W, strain HOC1, hits give low values 0.986 and 0.988 | S. cerevisiae deletion strains, locus YKL009W, strain mrt4, hits give low values 0.999 | S. cerevisiae deletion strains, locus YKL068W, hits give low values 0.996 | S. cerevisiae deletion strains, locus YKL085W, strain MDH1 (second series), hits give low values 1 | S. cerevisiae deletion strains, locus YKL085W, strain MDH1, hits give low values 1 | S. cerevisiae deletion strains, locus YKL160W, strain elf1, hits give low values 1.01 | S. cerevisiae deletion strains, locus YKL190W, strain CNB1, hits give low values 0.996 | S. cerevisiae deletion strains, locus YKR001C, strain vps1, hits give low values 1.03 | S. cerevisiae deletion strains, locus YKR026C, strain gcn3, hits give low values 1.01 | S. cerevisiae deletion strains, locus YKR091W, strain srl3, hits give low values 1.01 | S. cerevisiae deletion strains, locus YLL001W, strain dnm1, hits give low values 1 | S. cerevisiae deletion strains, locus YLL026W, hits give low values 1.01 | S. cerevisiae deletion strains, locus YLL041C, strain sdh2, hits give low values 0.998 | S. cerevisiae deletion strains, locus YLR027C, strain aat2, hits give low values 0.994 | S. cerevisiae deletion strains, locus YLR039C, strain RIC1, hits give low values 1.14 | S. cerevisiae deletion strains, locus YLR058C, strain SHM2, hits give low values 0.996 | S. cerevisiae deletion strains, locus YLR102C, strain apc9, hits give low values 1 | S. cerevisiae deletion strains, locus YLR113W, strain HOG1, hits give low values 0.956 | S. cerevisiae deletion strains, locus YLR221C, strain rsa3, hits give low values 1.01 | S. cerevisiae deletion strains, locus YLR258W, strain gsy2, hits give low values 1 | S. cerevisiae deletion strains, locus YLR262C, strain YPT6 (second series), hits give low values 1.05 | S. cerevisiae deletion strains, locus YLR262C, strain YPT6, hits give low values 1.13 | S. cerevisiae deletion strains, locus YLR268W, strain sec22, hits give low values 1.05 | S. cerevisiae deletion strains, locus YLR320W, strain mms22, hits give low values 1.02 | S. cerevisiae deletion strains, locus YLR330W, strain CHS5, hits give low values 1.01 | S. cerevisiae deletion strains, locus YLR342W, strain FKS1 (second series), hits give low values 1 | S. cerevisiae deletion strains, locus YLR342W, strain FKS1, hits give low values 1.03 | S. cerevisiae deletion strains, locus YLR357W, strain rsc2, hits give low values 1.01 | S. cerevisiae deletion strains, locus YLR370C, strain arc18, hits give low values 1 | S. cerevisiae deletion strains, locus YLR371W, strain rom2, hits give low values 1.01 | S. cerevisiae deletion strains, locus YLR384C, strain iki3, hits give low values 1.01 | S. cerevisiae deletion strains, locus YLR418C, strain cdc73, hits give low values 0.94 | S. cerevisiae deletion strains, locus YML016C, strain PPZ1, hits give low values 1 | S. cerevisiae deletion strains, locus YML032C, strain rad52, hits give low values 1.01 | S. cerevisiae deletion strains, locus YML120C, strain ndi1, hits give low values 1.01 | S. cerevisiae deletion strains, locus YML124C, strain tub3, hits give low values 1 | S. cerevisiae deletion strains, locus YMR058W, strain fet3, hits give low values 0.977 | S. cerevisiae deletion strains, locus YMR078C, strain ctf18, hits give low values 1.01 | S. cerevisiae deletion strains, locus YMR125W, strain sto1, hits give low values 1.01 | S. cerevisiae deletion strains, locus YMR129W, hits give low values 1.01 | S. cerevisiae deletion strains, locus YMR205C, strain PFK2, hits give low values 1.02 | S. cerevisiae deletion strains, locus YMR223W, strain ubp8, hits give low values 0.997 | S. cerevisiae deletion strains, locus YMR231W, strain pep5, hits give low values 0.998 | S. cerevisiae deletion strains, locus YMR263W, strain SAP30, hits give low values 0.985 | S. cerevisiae deletion strains, locus YMR307W, strain GAS1, hits give low values 1.01 | S. cerevisiae deletion strains, locus YNL067W, strain RPL9B, hits give low values 0.994 | S. cerevisiae deletion strains, locus YNL071W, strain lat1, hits give low values 1 | S. cerevisiae deletion strains, locus YNL128W, strain TEP1, hits give low values 1 | S. cerevisiae deletion strains, locus YNL153C, strain GIM3, hits give low values 1.01 | S. cerevisiae deletion strains, locus YNL175C, strain NOP13, hits give low values 1 | S. cerevisiae deletion strains, locus YNL183C, strain NPR1, hits give low values 0.945 | S. cerevisiae deletion strains, locus YNL197C, strain WHI3, hits give low values 1 | S. cerevisiae deletion strains, locus YNL209W, strain ssb2, hits give low values 1 | S. cerevisiae deletion strains, locus YNL224C, strain SQS1, hits give low values 0.994 | S. cerevisiae deletion strains, locus YNL233W, strain BNI4, hits give low values 1.01 | S. cerevisiae deletion strains, locus YNL248C, strain rpa49, hits give low values 1.01 | S. cerevisiae deletion strains, locus YNL250W, strain rad50, hits give low values 0.989 | S. cerevisiae deletion strains, locus YNL271C, strain bni1, hits give low values 1.01 | S. cerevisiae deletion strains, locus YNL298W, strain CLA4, hits give low values 1.03 | S. cerevisiae deletion strains, locus YNL307C, strain MCK1, hits give low values 1.02 | S. cerevisiae deletion strains, locus YNL322C, strain KRE1 (second series), hits give low values 1.03 | S. cerevisiae deletion strains, locus YNL322C, strain KRE1, hits give low values 0.997 and 0.999 | S. cerevisiae deletion strains, locus YNR049C, strain mso1, hits give low values 1.02 | S. cerevisiae deletion strains, locus YNR052C, strain pop2, hits give low values 1.01 | S. cerevisiae deletion strains, locus YOL006C, strain TOP1, hits give low values 0.986 | S. cerevisiae deletion strains, locus YOL012C, strain htz1 0.949 | S. cerevisiae deletion strains, locus YOL147C, strain pex11, hits give low values 1.01 | S. cerevisiae deletion strains, locus YOR001W, strain rrp6, hits give low values 0.994 | S. cerevisiae deletion strains, locus YOR061W, strain CKA2, hits give low values 1 | S. cerevisiae deletion strains, locus YOR069W, strain VPS5, hits give low values 1 | S. cerevisiae deletion strains, locus YOR070C, strain gyp1, hits give low values 0.996 | S. cerevisiae deletion strains, locus YOR080W, strain dia2, hits give low values 0.996 | S. cerevisiae deletion strains, locus YOR083W, strain WHI5 (second series), hits give low values 1 | S. cerevisiae deletion strains, locus YOR083W, strain WHI5, hits give low values 1.02 | S. cerevisiae deletion strains, locus YOR106W, strain vam3, hits give low values 1.03 | S. cerevisiae deletion strains, locus YOR136W, strain idh2, hits give low values 0.988 | S. cerevisiae deletion strains, locus YOR144C, strain elg1, hits give low values 1 | S. cerevisiae deletion strains, locus YOR184W, strain ser1, hits give low values 1.03 | S. cerevisiae deletion strains, locus YOR231W, strain MKK1, hits give low values 0.961 | S. cerevisiae deletion strains, locus YOR265W, strain rbl2, hits give low values 0.994 | S. cerevisiae deletion strains, locus YOR270C, strain vph1, hits give low values 0.972 | S. cerevisiae deletion strains, locus YOR290C, strain snf2, hits give low values 1.03 | S. cerevisiae deletion strains, locus YOR316C, strain cot1, hits give low values 1 | S. cerevisiae deletion strains, locus YPL051W, strain arl3, hits give low values 0.994 | S. cerevisiae deletion strains, locus YPL078C, strain atp4, hits give low values 1 | S. cerevisiae deletion strains, locus YPL106C, strain sse1, hits give low values 1.02 | S. cerevisiae deletion strains, locus YPL240C, strain hsp82, hits give low values 0.982 | S. cerevisiae deletion strains, locus YPL241C, strain CIN2, hits give low values 1 and 0.994 | S. cerevisiae deletion strains, locus YPL256C, strain CLN2, hits give low values 0.933 | S. cerevisiae deletion strains, locus YPR119W, strain clb2, hits give low values 1 | S. cerevisiae deletion strains, locus YPR141C, strain kar3, hits give low values 0.994 | S. cerevisiae deletion strains, locus YPR163C, strain tif3, hits give low values 1.01 | S. cerevisiae deletion strains, locus YPR167C, strain met16, hits give low values 1 | S. cerevisiae deletion strains, strain wtn01, hits give low values 1.02 | S. cerevisiae strains, strain wild type, hits give low values 0.989
